TDP1 inh – TDP1 (human) enzyme inhibition; Q9NUW8; recombinant TDP1, AlphaScreen DNA substrate cleavage; Potency, µM (doses to about 130 µM), most hits filed as inhibitors; actives 0.28% (n = 350,000); note: nearly all actives have a fitted effect of over 40% in size
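AlphaScreen read-out: signal falls as enzyme removes the 3' tyrosine-FITC from a 5'-biotinylated DNA oligo (15 nM, 5 min, RT). Enzyme was E. coli-made recombinant Tdp1 at 1 nM, exposed to compound for 15 min beforehand; beads 10 ug/ml, 10 min.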
VDR inhibitor – blocks the human vitamin D receptor | P11473 | VDR-SRC2-3 peptide fluorescence polarization, 2 h | Potency, µM, actives largely listed as inhibitors | actives 0.93% (n = 400,000) | AID 504847
Target sequence (P11473 whole entry, looked up): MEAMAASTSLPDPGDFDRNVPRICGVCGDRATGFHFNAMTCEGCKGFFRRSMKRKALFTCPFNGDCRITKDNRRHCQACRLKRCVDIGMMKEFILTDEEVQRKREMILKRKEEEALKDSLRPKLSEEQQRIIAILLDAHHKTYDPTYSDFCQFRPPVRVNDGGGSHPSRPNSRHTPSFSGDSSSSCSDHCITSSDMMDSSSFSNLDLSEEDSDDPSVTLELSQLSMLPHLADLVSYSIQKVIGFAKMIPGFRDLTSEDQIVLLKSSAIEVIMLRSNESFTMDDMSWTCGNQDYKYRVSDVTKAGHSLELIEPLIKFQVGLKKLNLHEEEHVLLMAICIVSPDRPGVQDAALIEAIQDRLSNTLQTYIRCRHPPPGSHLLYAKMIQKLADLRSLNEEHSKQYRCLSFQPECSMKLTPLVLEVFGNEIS
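FP read-out; VDR + SRC2-3 coactivator peptide; 23 nl compound by pintool; 2 h RT incubation; reagents held at 4 deg C, protected from light.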
Pin1 inh – blocks the human prolyl isomerase Pin1; Potency, µM (titrated, usually from 115 µM), actives largely listed as inhibitors; Pin1 FP peptide displacement, HiFluor488, 10 min; Q13526; actives 0.009% (n = 390,000); active = well fitted inhibition curve with a large enough effect in the polarisation, with a control signal flat, not every such curve was filed as active; inconclusive = small, poorly fitted or top-dose-only effect, or effect the other way, or a change in a side signal; inactive = no such curve, though single readings can be large or run the other way; the % refers to the polarisation
Target sequence (Q13526 whole entry, looked up): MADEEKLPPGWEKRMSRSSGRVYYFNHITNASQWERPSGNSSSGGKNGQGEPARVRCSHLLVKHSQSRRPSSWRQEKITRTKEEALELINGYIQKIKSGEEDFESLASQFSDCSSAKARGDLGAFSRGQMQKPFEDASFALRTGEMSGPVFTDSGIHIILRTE
S-ASM inh – blocks human secretory acid sphingomyelinase | actives 0.006% (n = 340,000) | AID 504937 | placental ASM, HMU-PC fluorogenic substrate, 60 min | Potency, µM (highest dose often 57.5 µM), most hits filed as inhibitors
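qHTS format. ASM enzyme prepared from human placenta hydrolyses the fluorogenic substrate HMU-PC0 (9 uM final) over 60 min at 37 °C after a 10 min compound preincubation.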
PLK1 PBD inh – inhibitors of human PLK1 polo-box domain binding; AID 720504; P53350; Potency, µM, usual class: inhibitors; Plk1 PBD binding of FITC phosphopeptide, fluorescence polarization; actives 2.8% (n = 360,000); note: series mostly up to about 57 µM; nearly all actives have a fitted effect of over 65% in size
Tb PFK inh-1 – T. brucei PFK enzyme inhibition | actives 0.17% (n = 330,000) | AID 485367 | T. brucei PFK, ADP-Glo luminescence | Potency, µM (series often up to 57.5 µM), actives largely listed as inhibitors | O15648; note: nearly all actives have a fitted effect of over 60% in size
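1.25 nM PFK with 0.5 mM F6P and 0.1 mM ATP in 0.1 M TEA pH 8.0, 5 mM MgCl2, incubated 45 min at room temperature; ADP measured by ADP-Glo luminescence; compounds titrated up to 57 uM.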
Tb PFK KinaseGlo – orthogonal confirmation of T. brucei phosphofructokinase inhibitors. shares compounds with Tb PFK inh-1. Tb PFK enzyme, ATP depletion, Kinase-Glo Plus luminescence. Potency, µM (highest dose often 57.5 µM). actives 47% (n = 1,100). AID 504636; calls by dose curve; note: nearly all actives have a fitted effect of over 60% in size
Tb PFK inh-2 – T. brucei PFK enzyme inhibition, hit validation; AID 504637; Potency, µM (highest dose often 57.5 µM), most hits filed as inhibitors; shares compounds with Tb PFK inh-1; purified T. brucei PFK, ADP-Glo luminescence, 45 min; actives 41% (n = 1,100); note: nearly all actives have a fitted effect of over 60% in size
Large screens that a line does not name were inactive (follow-up assays come after a bar, where shown). A selection: hits, their analogues and other compounds. The true share with any hit is near 3.1%. Unless noted, calls come from the whole dose curve; as a rule, active = well fitted curve in the direction sought with a large enough effect; inconclusive = small, poorly fitted or top-dose-only effect, or another doubt; inactive = no such curve, though single readings can be large; an effect the other way counts as inactive or inconclusive.

CN(C)S(=O)(=O)c1ccc(NC(=O)C2COc3ccccc3O2)cc1 (centres undefined)	Tb PFK inh-1 19µM | Tb PFK KinaseGlo 12µM | Tb PFK inh-2 26.9µM
O=c1c2ccccc2nc(/C=C/c2ccc3c(c2)OCO3)n1-c1cccc(O)c1	none
CCN(CC)c1ccc(NC2=C(Cl)C(=O)c3ccccc3C2=O)cc1	Tb PFK inh-1 inconclusive | Tb PFK KinaseGlo inactive | Tb PFK inh-2 inactive
Cc1c(N=Nc2c(O)[nH]c(=S)[nH]c2=O)c(=O)n(-c2ccccc2)n1C	S-ASM inh inconclusive
C=CC[C@@H](CC(=O)N(CCO)Cc1ccccc1)C(=O)NC[C@@H](OC(=O)[C@@H](CC=C)CC(=O)OC(C)(C)C)c1ccccc1	none
Cc1nc(Cc2nnc(SCC(=O)N3CCN(c4ccc(O)cc4)CC3)o2)cs1	Pin1 inh inconclusive, Tb PFK inh-1 inconclusive | Tb PFK KinaseGlo inconclusive | Tb PFK inh-2 inconclusive
C[C@H](NC(=O)[C@@H](N)Cc1ccc(O)cc1)C(=O)N[C@@H](Cc1ccccc1)C(=O)NCC(=O)N[C@@H](Cc1ccc(O)cc1)C(=O)N1CCC[C@H]1C(=O)N[C@@H](CO)C(N)=O	none (no result: Pin1 inh, S-ASM inh, PLK1 PBD inh, Tb PFK inh-1)
Cc1cc(C(=O)Nc2ccc3c(c2)OCCO3)nn1C(C)(C)C	none (no result: TDP1 inh)
O=C(N/N=C\C=C\c1ccc2c(c1)OCO2)C1COc2ccccc2O1 (centres undefined)	Tb PFK inh-1 27µM | Tb PFK KinaseGlo 17µM | Tb PFK inh-2 21µM
O=C1C(=O)N(CCCn2ccnc2)C(c2cccc(Br)c2)/C1=C(\O)c1ccc2c(c1)OCCO2 (centres undefined)	PLK1 PBD inh 29.9µM, Tb PFK inh-1 inconclusive | Tb PFK KinaseGlo inconclusive | Tb PFK inh-2 inconclusive
CCCc1cc2c(n1Cc1ccco1)C(C)C1CN(C(=O)c3ccccc3)C(C)(C(=O)OC)C21 (centres undefined)	none (no result: VDR inhibitor, Pin1 inh, S-ASM inh, PLK1 PBD inh, Tb PFK inh-1)
Cc1ccc(S(=O)(=O)Nc2cc(C(=O)N3CCC4(CC3)OCCO4)ccc2N2CCCCC2)cc1	VDR inhibitor inconclusive
CCOC(=O)C1=C(N)OC2=C(C(=O)CC(C)(C)C2)C1c1cc(CSc2nnnn2C)cs1 (centres undefined)	Tb PFK inh-1 inconclusive | Tb PFK KinaseGlo inactive | Tb PFK inh-2 inactive
O=c1c2ccccc2nc(/C=C/c2ccccc2O)n1-c1ccc(Br)cc1	none (no result: S-ASM inh, PLK1 PBD inh, Tb PFK inh-1)
O=C(O)c1ccccc1NS(=O)(=O)c1cccc(-n2sc3ccccc3c2=O)c1	TDP1 inh inconclusive, VDR inhibitor 10µM, PLK1 PBD inh 3.36µM, Tb PFK inh-1 2.39µM | Tb PFK KinaseGlo 12µM | Tb PFK inh-2 23.9µM
CCOC(=O)C1(c2ccccc2)Oc2ccccc2C(c2ccc(OC)cc2)=C1C(=O)OC (centres undefined)	PLK1 PBD inh inconclusive
CCn1c(=O)c(C(=O)Nc2nc3ccccc3[nH]2)c(O)c2ccccc21	Tb PFK inh-1 inconclusive | Tb PFK KinaseGlo inactive | Tb PFK inh-2 inconclusive
C=CCNc1nc(C(=O)OCC(=O)c2ccccc2)cs1	Tb PFK inh-1 8.49µM | Tb PFK KinaseGlo inactive | Tb PFK inh-2 inactive
Nc1ccccc1C(=O)OCC(=O)Nc1ccc(Br)cc1F	Pin1 inh inconclusive
Cc1c(C(=O)c2ccc3ccccc3c2)c2cccc3c2n1[C@H](CN1CCOCC1)CO3	none (no result: Pin1 inh, S-ASM inh, PLK1 PBD inh, Tb PFK inh-1)
CN1CCc2cc3c(cc2[C@@H]1[C@@H]1OC(=O)c2c1ccc1c2OCO1)OCO3	none (no result: Pin1 inh, S-ASM inh, PLK1 PBD inh, Tb PFK inh-1)
O=C(NCc1cccnc1)C(=O)NCC1OCCN1S(=O)(=O)c1ccc(F)cc1 (centres undefined)	Pin1 inh inconclusive, Tb PFK inh-1 inconclusive | Tb PFK KinaseGlo inconclusive | Tb PFK inh-2 inactive
O=[N+]([O-])c1cccc(CCl)c1	none
N#Cc1ccc(CN2CCCC3(CCN(C(=O)Oc4ccccc4)CC3)C2)cc1	none (no result: TDP1 inh, Pin1 inh, S-ASM inh, PLK1 PBD inh, Tb PFK inh-1)
NCCc1ccccc1	none (no result: Tb PFK inh-1)
C[C@H](NC(C)(C)C)C(=O)c1cccc(Cl)c1	none (no result: Pin1 inh, S-ASM inh, PLK1 PBD inh, Tb PFK inh-1)
